The inhibition is the relative decrease from the control value, in per cent.

Each structure is given as a SMILES string. Screen size: about 220,000 compounds; about 570 (0.26%) were called active. The sample as a whole holds a higher share of actives than the screen did. Values without a mark were called inactive. Rule as the data show it: active = inhibition above about 29%; inactive = the rest.

The target of the experiment is Sphingosine 1-phosphate receptor 4 (Homo sapiens) (UniProt O95977). Briefly: blockers of human S1P4 receptor – cell-based, primary screen (AID 1510).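 Also: 0% = wells stimulated with agonist and 100% = vehicle wells without agonist.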 The settings on record: S1P4-expressing cells, antagonist mode, reporter read-out; at 4.98 µM; active compounds read high.
Sphingosine 1-phosphate receptor 4 (Homo sapiens), sequence (O95977 whole entry, looked up): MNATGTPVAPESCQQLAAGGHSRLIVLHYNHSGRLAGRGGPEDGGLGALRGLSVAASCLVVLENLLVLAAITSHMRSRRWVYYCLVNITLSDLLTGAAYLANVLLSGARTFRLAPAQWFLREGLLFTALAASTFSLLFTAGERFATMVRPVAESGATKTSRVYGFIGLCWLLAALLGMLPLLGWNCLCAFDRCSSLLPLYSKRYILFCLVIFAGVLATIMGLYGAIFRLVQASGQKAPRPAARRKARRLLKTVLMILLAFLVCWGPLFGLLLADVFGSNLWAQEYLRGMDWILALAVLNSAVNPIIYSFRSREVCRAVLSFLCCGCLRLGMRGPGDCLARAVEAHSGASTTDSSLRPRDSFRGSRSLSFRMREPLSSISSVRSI
On to `Fc1ccc(Nc2nnns2)cc1`, for which the inhibition was -8.7%. Take `Cc1cc(C)nc(S/C=C/C(=O)c2ccccc2)n1`: the inhibition was 54.5% (active).

In the case of `O=C(CN1CCCCC1)Nc1ccccc1Cl`, the inhibition is -3.07%.

Regarding `CCOc1ccc(NS(=O)(=O)c2ccc(C)c(C(N)=O)c2)cc1`, the inhibition is -13.9%. In the case of `C/C(=N/O)c1ccc(N2C(=O)C3C4C=CC(C3C2=O)C2C3C(=O)N(c5ccc(/C(C)=N/O)cc5)C(=O)C3C42)cc1` (centres undefined), the inhibition was -4.36%. As for `CC1CC(C)CN(S(=O)(=O)c2cccc(C(=O)N3C(=O)c4cccc(N)c4C3=O)c2)C1` (centres undefined), the inhibition is 37.9% (active). Turning to `COCCCNC(=S)NNC(=O)C(O)(c1ccccc1)c1ccccc1`, the inhibition is -8.87%. Turning to `CC(=O)N1CCN(S(=O)(=O)c2c(F)cc(F)c(Cl)c2F)CC1`, the inhibition was 6.68%.

For `O=C1N(c2ccccc2)C(=Nc2ccccc2)SC12CC2`, the inhibition is 1.83%. For `CCOc1ccc(C(CCc2ccccc2)NC(=O)c2ccc(OC)c(OC)c2)cc1OCC` (centres undefined), the inhibition is 0.03%.

As to `CC(C)c1ccc(Nc2ncccc2C#N)cc1`, the inhibition is -16.8%. Regarding `CN(C)CCNC(CC(=O)Nc1ccc(Cl)c(Cl)c1)C(=O)O` (centres undefined), the inhibition is 0.14%. Take `Cn1c(=O)c2c(nc(N/N=C/c3cccs3)n2Cc2ccc(Br)cc2)n(C)c1=O`: the inhibition is -19.2%. With `CS(=O)(=O)c1ccc(Cl)c(NC(=O)Nc2ccccc2)c1`, the inhibition was 17.2%. `CNc1ccc(SC#N)cc1`: the inhibition is 30.8% (active). As to `COc1cc(C(=O)N2C(=O)c3cccc(N)c3C2=O)cc(OC)c1OC`, the inhibition was 6.71%. As to `Nc1nonc1-c1nc2ccccc2n1Cc1ccc(F)cc1`, the inhibition is 38.9% (active). The result for `COc1ccc(/C=N/NC(=O)Nc2ccc3nsnc3c2)c(OC)c1` reads 9.36%; that for `O=C(/C=C/c1ccc(Cl)cc1Cl)NCc1ccco1`, 3.88%; that for `CC(NCc1ccccc1OC1CCCC1)c1ccccc1` (centres undefined), 27.7%.

As for `O=C1Nc2cc(Cl)c(Cl)cc2N(O)N1c1ccccc1Cl`, the inhibition is -11.4%. On to `NC(=O)N/N=C\c1cccs1`, for which the inhibition is -18.6%. The result for `CCOc1ccc(S(=O)(=O)Nc2ccncc2)c(C)c1C` reads 8.19%; that for `Cc1cc(C(=O)CSc2nc(N)cc(=O)[nH]2)c(C)n1-c1cccc(F)c1`, -13.7%. Regarding `CCOc1ncccc1C(=O)N(CC)CC(=O)Nc1ccc(NC(C)=O)cc1`, the inhibition is -27.8%. Regarding `COc1ccc(-c2csc(NC3OC(=O)c4ccccc43)n2)cc1` (centres undefined), the inhibition is 30.9% (active). Regarding `O=C(Nc1ccccc1)N1CCN(C2c3ccccc3-c3ccccc32)CC1`, the inhibition was -2.81%.

For the compound `CN1C(=O)C(CC(=O)Nc2ccccc2)S/C1=N/c1nccs1` (centres undefined), the inhibition was -20.3%. The same measure for `Cc1ccc2c(c1)C1CN(C)CCC1N2C(=S)Nc1ccc(Cl)cc1Cl` (centres undefined): -21%; for `CCc1nnc(NC(=O)CCN(c2ccc(C)cc2)S(=O)(=O)c2ccccc2)s1`: -0.25%.

For the compound `CCC(C)(C)C1CCC(=NNC(=O)c2ccc(Br)o2)CC1` (centres undefined), the inhibition was -7.44%. The same measure for `CC(=O)N1N=C(c2ccncc2)OC1(Cc1ccccc1)Cc1ccccc1`: 23.2%. The result for `CC(C)c1cc(NCc2ccccn2)n2c(nc3ccccc32)c1C#N` reads 12.6%; that for `CC(C)NC(=O)NCCCCCCS(C)=O` (centres undefined), -8.38%. For the compound `Cc1cccc(C(=O)Nc2ccccc2C(=O)NCc2cccnc2)c1`, the inhibition is -7.4%.

As for `COc1ccc(CS(=O)/C(Cl)=C(/Cl)C(=O)Nc2ccc(OC)nc2)cc1` (centres undefined), the inhibition is 95.9% (active).

As to `CCOc1ccc(C(C)=O)cc1COC(=O)c1cnc(Cl)c(Cl)c1`, the inhibition was -30.6%. In the case of `Cc1cc(C)cc(OCC(=O)O/N=C(\N)Cc2ccc([N+](=O)[O-])cc2)c1`, the inhibition was -5.5%. The result for `CCOc1ccc(C(=O)Nc2cccc(-c3ccc4nncn4n3)c2)cc1` reads 0.94%; that for `O=S(=O)(NCCc1ccc(F)cc1)c1cccc2cccnc12`, -18.1%; that for `CCn1nnnc1SCC(=O)c1ccc(C)cc1C`, -2.87%. For `CCOC(=O)Cc1ncccc1C(=O)Nc1ccc(OC(F)(F)F)cc1`, the inhibition was -25.3%.

On to `O=C(Nc1ccc(Cl)cc1)c1ccsn1`, for which the inhibition was 4.84%. As for `COc1ccc(N2CCC(CNC(=S)Nc3c(C)cccc3C)C2)cc1` (centres undefined), the inhibition was 4.09%. Take `COc1ccc2ccccc2c1CNc1nnnn1C`: the inhibition is 6.29%.

As to `COc1cccc(NC(=O)c2nn(-c3ccc(OC)cc3OC)c(=O)c3ccccc23)c1`, the inhibition is -8.83%. As for `Nc1nnc(SCC(=O)Nc2ccc3nc(SCC(=O)Nc4ccccc4)sc3c2)s1`, the inhibition was -10.8%.

In the case of `COc1ccc(NC(=O)c2cn(-c3ccccc3)nc2SC)cc1`, the inhibition is -1.4%. Take `CC1CC2=C(CC1/C=N/NC(N)=S)C(C)(C)CCC2` (centres undefined): the inhibition was 29.9% (active). For the compound `CCOC(=O)c1sc(NC(=O)CSc2nc(O)c(Cc3ccccc3)c(=O)[nH]2)nc1C`, the inhibition is -8.89%. Consider `Cc1cc(-c2cccs2)nc(-n2cccc2)n1`, for which the inhibition was -8.93%.

For `C/C(=N\NC(=O)c1nc(C)cc(C)n1)c1ccccc1`, the inhibition is 4.33%. Regarding `O=C(CO/N=C/c1ccccc1O)NNC(=O)c1ccccc1Cl`, the inhibition was -12.4%. As to `Cc1ccc(COc2ccc(/C=N/NC(=O)CN3CCCCC3)cc2)cc1`, the inhibition was -8.97%. With `O=C1C=C(c2ccc(Cl)cc2)C(=O)N1Nc1ccccc1`, the inhibition was 34.7% (active). For the compound `CCOc1ncccc1C(=O)N(C)CC(=O)Nc1ccc(F)cc1`, the inhibition is -7.65%. With `Cc1cc(C(C)(C)C)oc1C(=O)N(CC(=O)NC1CCCC1)Cc1ccc(Cl)cc1`, the inhibition was -6.52%.

As to `O=C(/C=C/Sc1ncn[nH]1)c1ccc(Cl)cc1`, the inhibition was 47.2% (active). `CCc1nnc(NS(=O)(=O)c2ccc(NC(=S)NC(=O)/C=C/c3cccs3)cc2)s1`: the inhibition was 9.53%. For `Cc1csc(CN(C)C(=O)CC2C(=O)NCCN2CC(C)(C)C)n1` (centres undefined), the inhibition was 2.01%. The same measure for `O=C(Nc1nnc(SCc2ccccc2Cl)s1)c1cccc([N+](=O)[O-])c1`: -13.5%; for `O=C(CC(=O)Nc1ccc(Cl)c(Cl)c1)N/N=C/c1ccc(O)cc1`: -17.9%; for `C[C@@H](NC(=O)OC(C)(C)C)c1nnc(S(=O)(=O)Cc2ccccc2)o1`: 64% (active).

For `Cc1c(NC(=O)c2coc(=O)c(Br)c2)c(=O)n(-c2ccccc2)n1C`, the inhibition is -7.02%. On to `COc1ccc(CCCc2nnc(SCc3nc4ccccc4c(=O)[nH]3)n2C)cc1`, for which the inhibition is 3.12%. Take `Cc1ccc(OCCOCCOc2ccc(Br)cc2/C=N\NC(=O)c2ccncc2)cc1`: the inhibition was -17.4%. The same measure for `Cc1coc2c(O)cc3c(c12)OC1(N2CCCCC2)C(=O)NCCCC31` (centres undefined): 9.33%; for `Nc1c(C(=O)O)cnn1-c1ccccc1`: -7.33%; for `O=C(O)C1CC=CCC1C(=O)Nc1ccccc1C(=O)N1CCN(c2ccccc2)CC1` (centres undefined): -6.52%. As for `O=C(/C=C/c1cccc([N+](=O)[O-])c1)NCCSCc1ccco1`, the inhibition is -14.7%. `O=C(Nc1nnc(C2COc3ccccc3O2)o1)c1ccc(F)cc1` (centres undefined): the inhibition is -4.96%.

Take `O=S1(=O)CCC(NC(=S)SCc2ccccc2Br)C1` (centres undefined): the inhibition is -3.75%. In the case of `O=C(NCc1ccc2c(c1)OCO2)c1ccc2c(c1)C(=O)N(CC1CCCO1)C2=O` (centres undefined), the inhibition is 4.48%. Turning to `O=C(Nc1ccccc1Cl)/C(Cl)=C(\Cl)S(=O)c1ccccc1` (centres undefined), the inhibition is 98.4% (active).

Turning to `O=C(NCCOCc1ccc(Cl)cc1)c1ncn[nH]1`, the inhibition was -4.23%. In the case of `O=C(Cc1ccc(-c2ccccc2)cc1)NC(c1ccccc1)c1ccccc1`, the inhibition was -5.23%. As to `O=C(Nc1nc2ccc([N+](=O)[O-])cc2s1)c1ccncc1`, the inhibition is -29%.

As for `CNS(=O)(=O)c1ccc(NC(=O)C2CC(=O)N(c3ccc(Cl)cc3)C2)cc1` (centres undefined), the inhibition is 12.8%.

On to `CC(=O)Nc1nonc1-c1nc2ccccc2n1Cc1ccccn1`, for which the inhibition is -6.67%.

On to `Cc1cccc(NC(=O)c2ccc([N+](=O)[O-])o2)c1`, for which the inhibition is 47.9% (active). The result for `Cc1cccc(NC(=S)NC(=O)c2ccc(Br)o2)c1` reads -1.45%; that for `CCCc1nc2c(C)cc(-c3nc4ccccc4n3C)cc2n1Cc1ccc(-c2ccccc2C(=O)O)cc1`, -1.52%; that for `CC(=O)Nc1ccc(S(=O)(=O)N2CCN(c3ccc([N+](=O)[O-])c(NCCN4CCOCC4)c3)CC2)cc1`, -3.22%. With `Cc1nn(-c2ccccc2)c(C)c1NC(=O)CCl`, the inhibition was -19.8%. In the case of `Cc1onc(NC(=O)c2ccc([N+](=O)[O-])o2)c1Br`, the inhibition is 28.1%. `O=C(Cc1cccs1)N(CC1CCCO1)C1(C(=O)NC2CCCCC2)CCCCC1` (centres undefined): the inhibition is -13.5%. Regarding `CCn1cc(-c2cc(C(=O)O)on2)c(C)n1`, the inhibition is -15.2%. The result for `CC(=O)Oc1c(C(=O)c2nnc(C)o2)c(=O)n(Cc2ccccc2)c2ccccc12` reads -3.21%; that for `FC(F)(F)c1cccc(-c2nc(COc3ccc(Cl)cc3Cl)no2)c1`, -7.31%. As to `CCOC(=O)C(C(=O)OCC)C(C#N)c1ccccc1` (centres undefined), the inhibition was -19.7%. As for `CC(C(=O)NC1CCCC1)N(c1ccc(Oc2ccccc2)cc1)S(C)(=O)=O` (centres undefined), the inhibition is -5.41%. `O=C1c2cccc3c([N+](=O)[O-])ccc(c23)C(=O)N1CC1CCCO1` (centres undefined): the inhibition was 77.4% (active). In the case of `O=C(COC(=O)c1cc([N+](=O)[O-])ccc1NCc1ccccc1)NC1CCCCC1`, the inhibition was -5.39%. Take `COc1cc(NC(=O)CN(C)S(=O)(=O)c2ccc3nc(C)sc3c2)cc(OC)c1`: the inhibition was -2.8%.

Source of the values: PubChem BioAssay AID1510 (The Scripps Research Institute Molecular Screening Center, 2009).
